# Rango complex inh: Rango-importin beta binding inhibition; Rango CFP/YFP FRET sensor + importin beta, 45 min; 0.031% of 340,000 active; Potency, µM (highest dose often 92.2 µM), without a hit: at the top dose inhibition of complex formation; calls by dose curve;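 also: 0% = DMSO wells and 100% = buffer wells lacking importin beta; nearly all actives have a fitted effect of over 15% in size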
#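 Inhibition scored from the CFP 486 nm/YFP 530 nm FRET ratio 45 min after adding 0.125 microM importin beta to 50 nM Rango biosensor preincubated 5 min with compound (room temperature, PBS with DTT, Tween-20, BSA). No-importin wells as positive control.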
# Nrf2 inh: blocks Nrf2 signaling; A549 ARE-Fluc reporter, luciferase luminescence, 18-24 h; Potency, µM (doses to about 46 µM), inactives show at the highest dose activity change, negative = inhibition, usual class: inhibitors; 2.1% of 360,000 active; AID 504444; also: % is scaled to controls: 0 for no effect and ±100 for the full control effect; nearly all actives have a fitted effect of over 60% in size
#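 Nrf2 function is reported as luminescence of an ARE-controlled luciferase in A549 cells. Compounds were tested at several concentrations, and a CellTiter-Fluor read on the same wells flagged cytotoxicity.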
# Rango release inh: prevents RanGTP from dissociating the Rango-importin beta complex | O95149+P62826 | Biochemical FRET Rango-importin beta, RanGTP-induced dissociation | Potency, µM (titrated, usually from 46.1 µM), for inactives: at the highest dose activity change, negative = inhibition | 0.071% of 340,000 active | AID 540253; calls by dose curve; also: % of control where 0% means no effect; nearly all actives have a fitted effect of over 45% in size
#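 Compounds sat 5 min at room temperature with 0.1 uM Rango biosensor plus 0.25 uM importin beta, then FRET pre-read. RanGTP-RCC1 (0.6 uM Ran, 2mM GTP, 0.2 uM RCC1) added for 45 min, and the CFP/YFP post-read measured blocked complex dissociation.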
# Nrf2 activator: Nrf2 pathway activation | AID 624171 | 0.31% of 410,000 active | AREc32 ARE-luciferase reporter (MCF7-derived line), luminescence, 24 h | Potency, µM (highest dose often 46.1 µM), for inactives: at the highest dose activation, most hits filed as activators; also: % of control where 0% means no effect; nearly all actives have a fitted effect of over 65% in size
#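 Luciferase luminescence (Steady-Glo, 30 min at room temperature) served as the read-out of ARE activation in AREc32 cells treated with compounds for 24 hr at 37 deg C.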
# A549 tox: kills or reduces viability of A549 cells in Nrf2 counter-screen | Potency, µM (top dose mostly 46 µM), without a hit: at the highest dose activity change, negative = cytotoxicity, hits mostly inhibitors | 0.16% of 390,000 active | A549 ARE-Fluc cells, CellTiter-Fluor viability, 18-24 h; also: % is scaled to controls: 0 for no effect and ±100 for the full control effect
#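 A549 ARE_Fluc cells in 5% FBS OPTI-MEM were exposed to compounds in concentration-response for 18-24 h at 37 deg C. Viability was read by CellTiter-Fluor fluorescence (Ex 405/Em 525) after 30 min, before the luciferase read.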
# * = called active by the depositor; ? = inconclusive; · = not tested or not shown; [ ] = remark or other dose. Shown are actives, neighbours in structure and some others; about 2.3% of the full set was active somewhere. Unless noted, calls follow the shape of the dose curve; as a rule, active = well fitted curve in the direction sought with a large enough effect; inconclusive = small, poorly fitted or top-dose-only effect, or another doubt; inactive = no such curve, though single readings can be large; an effect the other way counts as inactive or inconclusive. Potency is read from the fitted curve at half-maximal effect.
SMILES,Rango complex inh,Nrf2 inh,Rango release inh,Nrf2 activator,A549 tox
Cc1cccc(-c2nnc(-c3cccc(NC(=O)Cc4cccs4)c3)o2)c1,2%,21µM*,1%,4%,?
COCCNC(=O)c1cc(Sc2ccc(F)cc2F)nc2ccccc12,·,·,·,8%,23%
Cc1ccn2c(-c3csc(NCc4ccccc4)n3)c(C)nc2c1,0%,26µM*,-9%,6%,?
CN(c1ccccc1)c1nc(N2CCCC2)nc(-n2ccnc2)n1,0%,-27%,-4%,-1%,-10%
CCCCC12CN3CC(C)(CN(C1)C3c1c(C)[nH]c(=O)[nH]c1=O)C2=O (centres undefined),·,-5%,·,0%,0%
O=C(CNCc1ccccc1Cl)Nc1cc(S(=O)(=O)N2CCOCC2)ccc1Cl,1%,16µM*,0%,8%,-13%
COc1ccc(-c2nc3c(c(SCC(=O)Nc4cccc(O)c4)n2)Cc2c(CO)cnc(C)c2O3)cc1,-2%,-1%,-18%,5%,10%
O=C(CSc1nc2c(c(=O)[nH]1)CCCC2)Nc1ccc(Br)cc1,·,9%,·,8%,-1%
O=C(N1CCc2cc([S+](=O)([O-])N3CCN([S+](=O)([O-])c4c(F)cccc4F)CC3)ccc2C1)C(F)(F)F,·,11%,·,·,2%
CCn1cc(-c2cc(C(=O)O)c3ccccc3n2)cn1,-2%,18µM*,1%,4%,-4%
CCCCNC(=O)Nc1ncn[nH]1,3%,5%,-2%,0%,0%
Cn1c(=O)c2[nH]c(Cc3cccc4ccccc34)nc2n(C)c1=O,-2%,21µM*,-20%,3%,-8%
Cc1cccc(NC(=O)C2CCN(S(=O)(=O)c3ccc4[nH]c5c(c4c3)CCCCC5)CC2)c1,·,-12%,·,0%,-6%
COc1cccc2cc(-c3nc(-c4cccs4)cs3)c(=O)oc12,?,23%,?,?,-23%
CCN(CC)C(=O)C1=CC(c2ccc3c(c2)OCO3)=NS(=O)(=O)N1C,·,-14%,·,-1%,-1%
COc1ccc(S(=O)(=O)Nc2cc(C(=O)NC3CCCCCC3)ccc2N2CCOCC2)cc1,3%,18µM*,24%,3%,1%[1.84 µM]
Cc1ccc(C)c(N2CCN(S(=O)(=O)c3ccc4oc(=O)c5ncn(C)c5c4c3)CC2)c1,·,13%,·,-1%,1%
COc1ccc(NC(=O)/C(C#N)=C/c2c(C)nn(-c3ccc(F)cc3)c2Cl)cc1OC,-2%,?,4%,16µM*,-18%
N#Cc1ccc(CN2CCN(C(=O)c3ccc(S(=O)(=O)N4CCCCCC4)cc3)CC2)cc1,?,16µM*,11%,0%,-9%
CC(=O)c1c(C)oc2ccc(N(C(=O)c3ccncc3)S(=O)(=O)c3ccc(C)cc3C)cc12,·,?,·,1%,4%
CC(C)(C)c1ccc(C(=O)NCC2CCCN2S(=O)(=O)c2ccccc2)cc1 (centres undefined),2%,21µM*,37%,13%,-7%
CCCC1C2CN(C(C)C)CC=C2C(C#N)=C(N)C1(C#N)C#N (centres undefined),?,6.5µM*,?,1%,?
CC(=O)NC(CC(=O)Nc1nc(-c2ccc(N(C)S(C)(=O)=O)cc2)cs1)c1ccccc1 (centres undefined),5%,21µM*,-4%,4%,-24%
Cc1cc(Cl)ccc1NS(=O)(=O)c1ccc2c(c1)CC(C)N2C(=O)C1CCC1 (centres undefined),·,21µM*,·,2%,-2%
Cc1cc(C)c(-c2n[nH]c3c2C(c2ccccc2F)N(Cc2ccco2)C3=O)c(O)c1 (centres undefined),·,15%,·,-5%,-14%
SMILES,Rango complex inh,Nrf2 inh,Rango release inh,Nrf2 activator,A549 tox
CCc1ccc(-c2cc(C)no2)cc1S(=O)(=O)Nc1cc(OC)c(OC)c(OC)c1,·,1%,·,0%,5%
Cn1c(/C(C#N)=C/c2ccccc2Br)nc2ccccc21,·,?,·,8.9µM*,?
O=C(Oc1coc(CSc2nnc(NC(=O)c3cccs3)s2)cc1=O)c1ccccc1,-1%,14%,1%,0%,-2%
Cc1nc(S(=O)(=O)NC2CCCCC2)c(C#N)c(C)c1Cl,0%,-9%,0%,13µM*,-9%
Cn1c(SCc2ccc(F)cc2)nc2ccc(C(=O)NCc3cccc(Cl)c3)cc21,·,21µM*,·,0%,-6%
COc1ccc(CN(C(=O)Cc2c[nH]c3ccccc23)C(C(=O)NC2CCCCC2)c2ccc(C)o2)cc1 (centres undefined),1%,12µM*,7%,0%,?
Cc1ccc2oc(/N=C(\N)NC(=O)C(C)(C)C)nc2c1,0%,13µM*,-8%,-1%,0%
Cc1ccc(NS(=O)(=O)c2cc3c(cc2-c2ccco2)NC(=O)CO3)cc1C,·,0%,·,·,0%
COC(=O)Cn1c(SCCOc2ccccc2Cl)nc2ccccc21,·,23µM*,·,3%,-10%
COc1ccc(CNC(=O)Nc2nc(C(N)c3ccccc3)cs2)cc1 (centres undefined),·,·,·,4%,·
Cc1noc2ncnc(NCCc3ccccc3)c12,·,?,·,1%,-7%
COc1ccc(-n2ccn(Cc3ccccc3C)c(=O)c2=O)cc1,·,-2%,·,-1%,-1%
Cc1ccc(Oc2nc3c(c(=O)n(Cc4ccccc4)c(=O)n3C)n2C)cc1C,·,18µM*,·,-1%,1%
CN(Cc1nc(Cc2ccccc2F)no1)Cc1cccc2ncccc12,2%,18µM*,1%,0%,-21%
CCCOc1ccc(CNC(=O)CCCn2ncn3c(cc4sc(CC)cc43)c2=O)cc1,·,23µM*,·,-2%,?
Cc1ccc(C)c(S(=O)(=O)N2CCC3(CC2)OCCN3S(=O)(=O)c2cccs2)c1,-2%,?,-16%,0%,-7%
CCCCCc1ccc(OCCCC[n+]2ccccc2)c(CCCCC)c1,-2%,18µM*,0%,-2%,?
C=CCN1C(=O)C(CC(=O)Nc2ccc(OCCC)cc2)N(CCCN2CCN(Cc3ccccc3)CC2)C1=S (centres undefined),1%,18µM*,-17%,-3%,?
O=C(COc1ccc([N+](=O)[O-])cc1)N1CCC(c2nc3ccccc3s2)CC1,·,15µM*,·,-1%,-25%
Cc1ccc2c(CC(=O)Nc3ccc(S(=O)(=O)N4CCCC(C)C4)cc3)coc2c1 (centres undefined),·,21µM*,·,1%,-8%
CCC(Sc1ccc(Cl)cc1)C(=O)Nc1nnc(-c2cccc([N+](=O)[O-])c2)s1 (centres undefined),1%,?,-1%,13µM*,14%

# Source: PubChem
